Measurements published in PubChem BioAssay (NCATS).
Where “and” joins values, the source holds several entries; their conditions need not be identical. Equal entries are not always repeated. Inconclusive results are not listed. A call without a number means that no potency is given here. Calls of active or inactive are those of the source. Unless noted, the call rests on the fitted dose curve; in most records, active means well fitted curve in the direction sought with a large enough effect; inconclusive means small, poorly fitted or top-dose-only effect, or another doubt; inactive means no such curve, though single readings can be large; an effect the other way counts as inactive or inconclusive.

Assays:
[1] = target: Ubiquitin carboxyl-terminal hydrolase 1 (Homo sapiens) (UniProt O94782); assay: Inhibitors of USP1/UAF1: Pilot qHTS (AID 504865); further: nearly all actives have a fitted effect of over 35% in size; further: potency means the concentration at half of the fitted maximal effect
Procedure, shortened: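 Deubiquitinase activity followed as kinetic rhodamine fluorescence release from 150 nM Ub-Rho. 1 nM USP1/UAF1 with compound, after 15 min room-temperature preincubation, in HEPES pH 7.8 buffer containing TCEP, EDTA, BSA and Tween-20.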

[2] = target: DNA dC->dU-editing enzyme APOBEC-3G (Homo sapiens) (UniProt Q9HC16); assay: qHTS for inhibitors of Vif-A3G interactions: Validation (AID 588379)
Procedure, shortened: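 HeLa cells stably expressing Vif and A3G-eYFP, 700 cells/well, incubated overnight at 37 deg C, then exposed to compound overnight at 37 deg C. Inhibition of Vif-mediated degradation read as increased yellow fluorescence (Ex 488/Em 500-530) by laser-scanning cytometry.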

[3] = target: Voltage-gated inwardly rectifying potassium channel KCNH2 (Homo sapiens) (UniProt Q12809); assay: qHTS Assay for Small Molecule Inhibitors of the Human hERG Channel Activity (AID 588834);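 further: lower thallium flux fluorescence means stronger hERG block; nearly all actives have a fitted effect of over 50% in size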; further: potency means the concentration at half of the fitted maximal effect
Procedure, shortened: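 Kinetic FDSS fluorescence; U2OS + hERG BacMam (~100 virus particles/cell); FluxOR Tl+ flux; ~10 min cpd; AC50 (Hill).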

[4] = target: Luciferin 4-monooxygenase (Photinus pyralis) (UniProt P08659); assay: Biochemical firefly luciferase enzyme assay for NPC (AID 624030);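 further: purified P. pyralis luciferase at 10 nM with luciferin and ATP substrate; series mostly up to about 59 µM; nearly all actives have a fitted effect of over 70% in size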
Procedure, shortened: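 Counter-screen for direct inhibition of the luciferase enzyme by approved-drug library compounds, run at 10 nM enzyme in 50 mM Tris acetate (final). Luminescence was read within 5 min of enzyme-buffer addition and normalized to PTC124 versus DMSO (0%).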

[5] = S16 Schwann cell viability assay (CellTiter-Glo assay) (AID 624031);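 further: cellular ATP luminescence as a viability measure; series mostly up to about 58 µM; nearly all actives have a fitted effect of over 70% in size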
Procedure, shortened: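 This viability control uses native rat S16 Schwann cells grown in DMEM plus 10% FBS. After a 24 h compound treatment at 37 °C, CellTiter-Glo luminescence reports ATP content, scaled against DMSO-treated and cell-free wells.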

[6] = target: Glucocorticoid receptor (Homo sapiens) (UniProt P04150); assay: qHTS assay for small molecule antagonists of glucocorticoid receptor signaling (AID 588533; active means well fitted inhibition curve with a large enough effect in the signal ratio, with a control signal flat, not every such curve was filed as active; the % refers to the signal ratio;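 further: cells stimulated with 2 nM dexamethasone as agonist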)
Procedure, shortened: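 Antagonist-mode qHTS: compound titrations added to GRE-bla HeLa cells, then dexamethasone 2 nM final; 18 h, 37 C. CCF4 FRET fluorescence normalized to dexamethasone and DMSO; IC50 from Hill fit.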

[7] = target: Vitamin D3 receptor (Homo sapiens) (UniProt P11473); assay: qHTS assay for small molecule antagonists of vitamin D receptor signaling (AID 588541; calls by dose curve;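 further: receptor activated by calcitriol during compound treatment; series mostly up to about 77 µM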)
Procedure, shortened: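 VDR-UAS-bla HEK293T cells (2000/well, 2% charcoal-stripped FBS) were treated with titrated compounds plus 1-alpha,25-dihydroxyvitamin D3 (50 nM or 3 nM final) for 16 h at 37 C. CCF4 beta-lactamase fluorescence was read; Hill fits gave IC50.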

[8] = target: Vitamin D3 receptor (Homo sapiens) (UniProt P11473); assay: qHTS assay for small molecule agonists of vitamin D receptor signaling (AID 588543; calls by dose curve)
Procedure, shortened: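 Agonist-mode beta-lactamase reporter: HEK293T VDR-UAS-bla cells in charcoal-stripped 2% FBS, compound series 16 h 37 C, CCF4 2 h RT. EC50 from Hill fit, scaled against DMSO and 50 nM calcitriol control.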

[9] = qHTS assay for small molecule agonists of retinoid X receptor alpha signaling (AID 588544; calls by dose curve); conditions: HEK293T RXRa-UAS-bla, beta-lactamase reporter, 18 h; 530 nm emission
[10] = target: Retinoic acid receptor RXR-alpha (Homo sapiens) (UniProt P19793); assay: as above
[11] = target: Thyroid hormone receptor beta (Homo sapiens) (UniProt P10828); assay: qHTS assay for small molecule agonists of thyroid hormone receptor beta signaling (AID 588545; calls by dose curve)
Procedure, shortened: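 HEK 293 TR-UAS-bla; agonist mode; 18 hrs, 37 C; CCF4, ex 405/em 460 and 530 nm; norm. T3 10 nM = 100%, DMSO = 0%; Hill fit → EC50, efficacy.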

[12] = qHTS assay for small molecule antagonists of retinoid X receptor alpha signaling (AID 588546; active means well fitted inhibition curve with a large enough effect in the signal ratio, with a control signal flat, not every such curve was filed as active; the % refers to the signal ratio;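 further: cells stimulated with 9-cis-retinoic acid as agonist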); conditions: HEK293T RXRa-UAS-bla, beta-lactamase ratio, antagonist mode; measured here: W530 green channel, cytotoxicity proxy
Procedure, shortened: (§1)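 Beta-lactamase reporter inhibition, read as CCF4 fluorescence ratio (ex 405, em 460/530 nm) after 2 h at RT. HEK293T UAS-bla cells, 2500/well, were stimulated with 9-cis-RA at 500 or 100 nM final alongside test compound for 18 h at 37 C.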

[13] = target: Retinoic acid receptor RXR-alpha (Homo sapiens) (UniProt P19793); assay: as above; conditions: HEK293T RXRa-UAS-bla, beta-lactamase ratio, antagonist mode
Procedure, shortened: as §1

[14] = target: Thyroid hormone receptor beta (Homo sapiens) (UniProt P10828); assay: qHTS assay for small molecule antagonists of thyroid hormone receptor beta signaling (AID 588547; active means well fitted inhibition curve with a large enough effect in the signal ratio, with a control signal flat, not every such curve was filed as active; the % refers to the signal ratio;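 further: cells stimulated with 0.4 nM T3 agonist during compound exposure; series mostly up to about 77 µM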); conditions: TR-UAS-bla HEK293, beta-lactamase ratio, antagonist mode, 18 h
Procedure, shortened: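 TR-UAS-bla GripTite HEK293 cells in 2% charcoal/dextran FBS medium were preincubated 4 h at 37 C, given compound (0.59 nM to 92 uM) plus 0.4 nM T3 (final) for 18 h, then CCF4 for 2 h at RT; Hill fit gave IC50.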

Sequence of Thyroid hormone receptor beta (Homo sapiens) (P10828 whole entry, looked up): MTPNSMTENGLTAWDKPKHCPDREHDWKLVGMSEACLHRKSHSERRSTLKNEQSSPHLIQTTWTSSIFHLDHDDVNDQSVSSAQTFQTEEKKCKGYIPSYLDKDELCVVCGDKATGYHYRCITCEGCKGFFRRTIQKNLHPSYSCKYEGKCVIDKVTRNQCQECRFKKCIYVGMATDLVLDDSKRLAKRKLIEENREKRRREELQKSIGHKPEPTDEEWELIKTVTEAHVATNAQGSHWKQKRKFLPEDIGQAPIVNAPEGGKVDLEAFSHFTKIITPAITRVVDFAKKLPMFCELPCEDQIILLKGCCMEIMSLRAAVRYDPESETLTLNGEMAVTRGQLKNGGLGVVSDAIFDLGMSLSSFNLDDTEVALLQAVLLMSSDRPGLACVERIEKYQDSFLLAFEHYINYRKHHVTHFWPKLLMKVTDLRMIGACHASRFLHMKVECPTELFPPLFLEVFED
Sequence of Retinoic acid receptor RXR-alpha (Homo sapiens) (P19793 whole entry, looked up): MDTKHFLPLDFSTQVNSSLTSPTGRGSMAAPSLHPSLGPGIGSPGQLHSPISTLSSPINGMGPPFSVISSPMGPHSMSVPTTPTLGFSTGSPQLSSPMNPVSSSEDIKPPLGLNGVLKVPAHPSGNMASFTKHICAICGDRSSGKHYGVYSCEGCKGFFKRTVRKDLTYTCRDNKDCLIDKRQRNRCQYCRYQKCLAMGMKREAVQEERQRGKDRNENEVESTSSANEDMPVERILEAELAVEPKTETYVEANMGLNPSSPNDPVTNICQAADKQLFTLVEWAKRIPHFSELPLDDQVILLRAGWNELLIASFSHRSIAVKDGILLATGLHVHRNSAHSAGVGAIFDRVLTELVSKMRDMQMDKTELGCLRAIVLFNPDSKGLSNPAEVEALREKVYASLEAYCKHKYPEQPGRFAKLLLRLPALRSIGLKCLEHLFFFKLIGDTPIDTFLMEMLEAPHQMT
Sequence of Vitamin D3 receptor (Homo sapiens) (P11473 whole entry, looked up): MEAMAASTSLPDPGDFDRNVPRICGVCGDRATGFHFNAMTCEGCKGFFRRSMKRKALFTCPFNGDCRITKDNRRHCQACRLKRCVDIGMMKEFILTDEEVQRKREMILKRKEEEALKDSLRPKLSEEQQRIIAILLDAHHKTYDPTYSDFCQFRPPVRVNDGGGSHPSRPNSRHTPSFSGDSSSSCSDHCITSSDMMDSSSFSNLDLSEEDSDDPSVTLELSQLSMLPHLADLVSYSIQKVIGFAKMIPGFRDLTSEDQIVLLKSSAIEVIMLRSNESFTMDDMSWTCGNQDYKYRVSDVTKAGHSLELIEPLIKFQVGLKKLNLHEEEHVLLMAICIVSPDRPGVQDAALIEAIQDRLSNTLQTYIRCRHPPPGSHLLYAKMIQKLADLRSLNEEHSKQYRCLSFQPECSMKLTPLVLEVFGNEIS
Sequence of DNA dC->dU-editing enzyme APOBEC-3G (Homo sapiens) (Q9HC16 whole entry, looked up): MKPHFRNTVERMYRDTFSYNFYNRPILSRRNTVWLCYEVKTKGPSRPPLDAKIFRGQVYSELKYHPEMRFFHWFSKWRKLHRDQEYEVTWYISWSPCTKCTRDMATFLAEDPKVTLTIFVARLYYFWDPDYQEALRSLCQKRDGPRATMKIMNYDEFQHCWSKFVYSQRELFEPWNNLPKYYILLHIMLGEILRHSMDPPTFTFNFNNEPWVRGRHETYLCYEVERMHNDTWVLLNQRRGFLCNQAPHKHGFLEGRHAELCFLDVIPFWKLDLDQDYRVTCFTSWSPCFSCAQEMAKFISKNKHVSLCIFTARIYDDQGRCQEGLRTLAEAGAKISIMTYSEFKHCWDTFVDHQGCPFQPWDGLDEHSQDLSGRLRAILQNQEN
Sequence of Ubiquitin carboxyl-terminal hydrolase 1 (Homo sapiens) (O94782 whole entry, looked up): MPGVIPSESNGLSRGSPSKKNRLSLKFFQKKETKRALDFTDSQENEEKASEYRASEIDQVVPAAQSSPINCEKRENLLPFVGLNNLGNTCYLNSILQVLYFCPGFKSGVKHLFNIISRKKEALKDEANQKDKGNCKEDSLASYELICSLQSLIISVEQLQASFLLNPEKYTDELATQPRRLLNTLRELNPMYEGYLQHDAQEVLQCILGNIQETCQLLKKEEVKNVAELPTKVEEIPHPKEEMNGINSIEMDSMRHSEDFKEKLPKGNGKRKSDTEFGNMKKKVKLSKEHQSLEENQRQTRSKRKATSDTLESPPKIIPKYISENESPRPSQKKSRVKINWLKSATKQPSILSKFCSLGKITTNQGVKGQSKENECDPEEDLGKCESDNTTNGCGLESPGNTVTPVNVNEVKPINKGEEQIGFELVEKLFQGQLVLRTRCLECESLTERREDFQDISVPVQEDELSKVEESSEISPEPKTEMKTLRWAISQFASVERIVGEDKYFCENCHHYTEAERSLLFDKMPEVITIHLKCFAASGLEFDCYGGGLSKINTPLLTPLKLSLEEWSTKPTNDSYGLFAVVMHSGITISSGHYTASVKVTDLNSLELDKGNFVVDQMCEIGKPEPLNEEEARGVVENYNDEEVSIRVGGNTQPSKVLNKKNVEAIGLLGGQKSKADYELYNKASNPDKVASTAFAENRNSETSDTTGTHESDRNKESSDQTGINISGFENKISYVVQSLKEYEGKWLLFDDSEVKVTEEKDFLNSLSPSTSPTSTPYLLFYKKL
Sequence of Voltage-gated inwardly rectifying potassium channel KCNH2 (Homo sapiens) (Q12809 whole entry, looked up): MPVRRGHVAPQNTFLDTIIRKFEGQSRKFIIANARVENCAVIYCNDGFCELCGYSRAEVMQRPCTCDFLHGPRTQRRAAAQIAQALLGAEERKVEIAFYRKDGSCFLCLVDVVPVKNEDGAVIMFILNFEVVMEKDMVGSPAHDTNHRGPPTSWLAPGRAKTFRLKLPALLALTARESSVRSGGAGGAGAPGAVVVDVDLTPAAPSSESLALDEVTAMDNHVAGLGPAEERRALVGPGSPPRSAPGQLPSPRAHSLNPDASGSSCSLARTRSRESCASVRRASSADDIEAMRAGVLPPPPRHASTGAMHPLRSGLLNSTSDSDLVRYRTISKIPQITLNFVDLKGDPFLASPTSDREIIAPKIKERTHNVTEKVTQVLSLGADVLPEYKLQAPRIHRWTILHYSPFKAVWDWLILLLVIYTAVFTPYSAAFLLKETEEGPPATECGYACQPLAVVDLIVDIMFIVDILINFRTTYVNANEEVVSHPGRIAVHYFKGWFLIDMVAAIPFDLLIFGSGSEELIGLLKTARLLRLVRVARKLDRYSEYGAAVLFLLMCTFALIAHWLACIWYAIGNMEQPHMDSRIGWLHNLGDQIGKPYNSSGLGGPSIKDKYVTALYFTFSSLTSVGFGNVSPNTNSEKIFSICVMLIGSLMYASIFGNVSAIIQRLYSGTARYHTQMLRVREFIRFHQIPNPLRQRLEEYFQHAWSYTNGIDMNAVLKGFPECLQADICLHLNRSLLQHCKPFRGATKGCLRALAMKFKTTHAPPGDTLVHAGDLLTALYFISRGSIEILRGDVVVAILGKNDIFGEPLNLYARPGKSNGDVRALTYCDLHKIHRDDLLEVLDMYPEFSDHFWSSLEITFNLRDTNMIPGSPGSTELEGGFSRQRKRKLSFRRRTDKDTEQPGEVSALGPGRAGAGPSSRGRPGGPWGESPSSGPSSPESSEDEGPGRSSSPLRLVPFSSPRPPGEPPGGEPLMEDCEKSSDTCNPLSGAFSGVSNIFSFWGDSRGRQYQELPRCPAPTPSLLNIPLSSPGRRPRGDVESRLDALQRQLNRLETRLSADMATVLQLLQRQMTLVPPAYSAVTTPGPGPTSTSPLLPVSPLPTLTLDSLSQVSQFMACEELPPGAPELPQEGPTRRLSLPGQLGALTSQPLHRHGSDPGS
Sequence of Luciferin 4-monooxygenase (Photinus pyralis) (P08659 whole entry, looked up): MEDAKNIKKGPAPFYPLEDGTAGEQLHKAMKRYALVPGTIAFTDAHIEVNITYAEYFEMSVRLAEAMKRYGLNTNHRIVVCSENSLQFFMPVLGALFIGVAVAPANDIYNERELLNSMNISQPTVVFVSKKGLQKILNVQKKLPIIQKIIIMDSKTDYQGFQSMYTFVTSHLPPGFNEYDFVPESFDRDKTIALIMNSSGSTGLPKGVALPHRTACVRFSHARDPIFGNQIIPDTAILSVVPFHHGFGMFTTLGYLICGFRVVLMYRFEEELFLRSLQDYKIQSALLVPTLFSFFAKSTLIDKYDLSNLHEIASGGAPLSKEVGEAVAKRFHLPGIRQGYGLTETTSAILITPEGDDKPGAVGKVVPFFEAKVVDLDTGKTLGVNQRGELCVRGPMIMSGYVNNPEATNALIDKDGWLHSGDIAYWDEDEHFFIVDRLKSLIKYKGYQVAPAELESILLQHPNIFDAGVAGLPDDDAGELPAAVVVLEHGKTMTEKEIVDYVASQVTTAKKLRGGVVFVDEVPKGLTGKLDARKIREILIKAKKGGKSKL
Sequence of Glucocorticoid receptor (Homo sapiens) (P04150 whole entry, looked up): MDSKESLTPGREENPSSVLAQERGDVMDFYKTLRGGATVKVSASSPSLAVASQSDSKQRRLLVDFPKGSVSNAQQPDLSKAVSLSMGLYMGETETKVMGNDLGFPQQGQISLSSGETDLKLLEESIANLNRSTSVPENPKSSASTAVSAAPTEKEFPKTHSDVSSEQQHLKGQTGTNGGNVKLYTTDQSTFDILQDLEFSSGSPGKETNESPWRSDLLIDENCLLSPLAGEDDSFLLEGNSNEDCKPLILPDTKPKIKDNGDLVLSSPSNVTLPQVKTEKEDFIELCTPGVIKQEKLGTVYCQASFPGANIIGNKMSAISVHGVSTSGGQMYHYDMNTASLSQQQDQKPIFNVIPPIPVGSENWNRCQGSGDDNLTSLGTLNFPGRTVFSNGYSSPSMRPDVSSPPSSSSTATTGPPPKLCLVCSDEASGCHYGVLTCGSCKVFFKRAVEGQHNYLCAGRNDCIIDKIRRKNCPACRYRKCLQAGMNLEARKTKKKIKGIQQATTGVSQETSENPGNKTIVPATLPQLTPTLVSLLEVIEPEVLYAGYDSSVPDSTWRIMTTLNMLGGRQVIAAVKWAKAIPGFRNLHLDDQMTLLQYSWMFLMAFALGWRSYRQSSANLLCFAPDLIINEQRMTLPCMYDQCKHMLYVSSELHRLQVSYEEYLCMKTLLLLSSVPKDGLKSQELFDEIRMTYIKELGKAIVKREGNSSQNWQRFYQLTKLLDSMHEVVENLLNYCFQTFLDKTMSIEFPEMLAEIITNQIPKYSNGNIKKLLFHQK

Question: With `CCCCC[C@H](O)C=C[C@H]1[C@H](O)CC(=O)[C@H]1CCCCCCC(=O)O` as the compound, how does the Potency [1] read?
Answer: inactive

Question: What about the outcome [2] of the same compound?
Answer: inactive

Question: Which results are given for `NS(=O)(=O)c1cc(Cl)c(Cl)c(S(N)(=O)=O)c1`?
Answer: Potency [1]: inactive; Potency [3]: inactive; outcome [4]: inactive; outcome [5]: inactive

Question: What does the source list for `CS(=O)(=O)c1ccc(C2=C(c3ccccc3)C(=O)OC2)cc1`?
Answer: Potency [1]: inactive; Potency [3]: inactive; outcome [4]: inactive; outcome [5]: inactive

Question: Which Potency [1] does the source give for `COc1ccnc(CS(=O)c2nc3ccc(OC(F)F)cc3[nH]2)c1OC` (stereo not given) here?
Answer: inactive

Question: And the outcome [4]?
Answer: inactive

Question: What about the outcome [5] of the same compound?
Answer: inactive

Question: For `O=c1cc(-c2ccc(O)c(O)c2)oc2cc(O)cc(O)c12`, which outcome [2] is on record?
Answer: inactive

Question: Which outcome [4] does the source give for `CC[C@@H]([C@H](C)O)n1ncn(-c2ccc(N3CCN(c4ccc(OCC5CO[C@@](Cn6cncn6)(c6ccc(F)cc6F)C5)cc4)CC3)cc2)c1=O` (stereo not given in full) here?
Answer: inactive

Question: For `C[C@@H]1C[C@H]2[C@@H]3CCC4=CC(=O)C=C[C@]4(C)[C@@]3(F)[C@@H](O)C[C@]2(C)[C@@]1(O)C(=O)CO`, which outcome [6] is on record?
Answer: inactive

Question: And the outcome [7]?
Answer: inactive

Question: And the outcome [8]?
Answer: inactive

Question: And the max response [9]?
Answer: 10.8% and 0.324%

Question: And the outcome [10]?
Answer: inactive

Question: And the outcome [11]?
Answer: inactive

Question: What about the max response [12] of the same compound?
Answer: 18.8% and -5.96%

Question: And the max response [13]?
Answer: -0.0279% (inactive) and -1.12% (inactive)

Question: What about the activity change % (negative = inhibition) [14] of the same compound?
Answer: 1.08% (inactive) and 5.56% (inactive)

Question: What about the Potency [3] of the same compound?
Answer: inactive

Question: With `CC(C)CN(C[C@@H](O)[C@H](Cc1ccccc1)NC(=O)O[C@H]1CO[C@H]2OCC[C@H]21)S(=O)(=O)c1ccc(N)cc1` as the compound, how does the Potency [1] read?
Answer: inactive

Question: What about the outcome [4] of the same compound?
Answer: inactive

Question: And the outcome [5]?
Answer: inactive

Question: Which Potency [1] does the source give for `Cc1cc2nc3c(=O)[nH]c(=O)nc-3n(CC(O)C(O)C(O)CO)c2cc1C` (stereo not given) here?
Answer: 31.6 µM (active)

Question: What about the outcome [4] of the same compound?
Answer: inactive

Question: What about the outcome [5] of the same compound?
Answer: inactive

Question: With `CC[C@]1(O)C[C@H]2CN(CCC3=c4ccccc4=N[C]3[C@@](C(=O)OC)(c3cc4c(cc3OC)N(C)[C@H]3[C@@](O)(C(N)=O)[C@H](O)[C@]5(CC)C=CCN6CC[C@]43[C@@H]65)C2)C1` as the compound, how does the outcome [4] read?
Answer: inactive

Question: Which outcome [2] does the source give for `COc1ccc(CCN(C)CCCOc2ccc(S(=O)(=O)c3[nH]c4ccccc4c3C(C)C)cc2)cc1OC` here?
Answer: inactive

Question: With `COc1ccc(-c2nc3ccc(C4=NNC(=O)CC4C)cc3[nH]2)cc1` (stereo not given) as the compound, how does the Potency [3] read?
Answer: inactive

Question: For `CCC(=O)OCC(=O)[C@@]1(OC(=O)CC)[C@@H](C)C[C@@H]2[C@H]3CCC4=CC(=O)C=C[C@]4(C)[C@@]3(F)[C@@H](O)C[C@@]21C`, which outcome [4] is on record?
Answer: inactive

Question: With `Clc1ccc(COC(Cn2ccnc2)c2ccc(Cl)cc2Cl)c(Cl)c1` (stereo not given) as the compound, how does the Potency [3] read?
Answer: 4.47 µM (active)

Question: What about the outcome [4] of the same compound?
Answer: inactive

Question: And the outcome [5]?
Answer: inactive

Question: With `CCC[C@H](N[C@@H](C)C(=O)N1[C@@H]2CCCC[C@H]2C[C@H]1C(=O)O)C(=O)OCC` as the compound, how does the outcome [4] read?
Answer: inactive

Question: Which outcome [4] does the source give for `C[C@@H](O[C@H]1OCCN(Cc2n[nH]c(=O)[nH]2)[C@@H]1c1ccc(F)cc1)c1cc(C(F)(F)F)cc(C(F)(F)F)c1` here?
Answer: inactive

Question: With `CC(C)(CO)[C@@H](O)C(=O)NCCC(=O)O` as the compound, how does the outcome [4] read?
Answer: inactive

Question: Which Potency [1] does the source give for `O=C1C(CCC(O)c2ccc(F)cc2)C(c2ccc(O)cc2)N1c1ccc(F)cc1` (stereo not given) here?
Answer: inactive

Question: What about the outcome [4] of the same compound?
Answer: inactive

Question: And the outcome [5]?
Answer: inactive

Question: With `COc1cc2c(cc1OC)CC(=O)N(CCCN(C)C[C@H]1Cc3cc(OC)c(OC)cc31)CC2` as the compound, how does the Potency [1] read?
Answer: inactive

Question: What about the outcome [4] of the same compound?
Answer: inactive

Question: What about the outcome [5] of the same compound?
Answer: inactive

Question: With `C=C1c2cccc(O)c2C(O)=C2C(=O)[C@@]3(O)C(O)=C(C(N)=O)C(=O)[C@@H](N(C)C)[C@@H]3[C@@H](O)[C@H]12` as the compound, how does the outcome [4] read?
Answer: inactive

Question: For `CC[C@H]1OC(=O)[C@H](C)[C@@H](O[C@H]2C[C@@](C)(OC)[C@@H](O)[C@H](C)O2)[C@H](C)[C@@H](O[C@@H]2O[C@H](C)C[C@H](N(C)C)[C@H]2O)[C@](C)(O)C[C@H](C)C(=NOCOCCOC)[C@H](C)[C@@H](O)[C@]1(C)O`, which outcome [4] is on record?
Answer: inactive

Question: For `O=C1CN2Cc3c(ccc(Cl)c3Cl)N=C2N1`, which outcome [4] is on record?
Answer: inactive

Question: With `CC[C@H](C)C(=O)O[C@H]1C[C@H](O)C=C2C=C[C@H](C)[C@H](CC[C@@H](O)C[C@@H](O)CC(=O)O)[C@H]21` as the compound, how does the Potency [3] read?
Answer: inactive

Question: With `CCCCC(F)(F)[C@@]1(O)CC[C@H]2[C@H](CC(=O)[C@@H]2CCCCCCC(=O)O)O1` as the compound, how does the outcome [4] read?
Answer: inactive

Question: For `Fc1ccc(C(c2ccc(F)cc2)N2CCN(CC=Cc3ccccc3)CC2)cc1`, which outcome [4] is on record?
Answer: inactive

Question: Which outcome [4] does the source give for `O=C(CCCN1CCN(c2ccc(F)cc2)CC1)NC1c2ccccc2CSc2ccccc21` (stereo not given) here?
Answer: inactive

Question: With `CCCCCCCCCCCCCCCC(=O)O[C@H]1[C@@H](O)[C@@H](O)[C@@H]([C@H](NC(=O)[C@@H]2C[C@@H](CCC)CN2C)[C@H](C)Cl)O[C@@H]1SC` as the compound, how does the outcome [4] read?
Answer: inactive
